# Laboratory results reported in PMC7862700, “An all-to-all approach to the identification of sequence-specific readers for epigenetic DNA modifications on cytosine”.
# Tests used:
# Experiment in all cases: DAPPL (digital affinity profiling via proximity ligation, sequencing); 10 mM Tris-HCl pH 7.5, 50 mM NaCl, 1 mM DTT, 4% glycerol, room temperature, 30 min; GST-TFs on glutathione beads, 16-mer random dsDNA library, 0.1% formaldehyde crosslink after washing; high values mean tight binding
# FEV = molecular target: T1, FEV (Homo sapiens, UniProt Q99581 1-238); details: protein: recombinant; tags: N-terminal GST; dsDNA, one strand shown
# T1 sequence: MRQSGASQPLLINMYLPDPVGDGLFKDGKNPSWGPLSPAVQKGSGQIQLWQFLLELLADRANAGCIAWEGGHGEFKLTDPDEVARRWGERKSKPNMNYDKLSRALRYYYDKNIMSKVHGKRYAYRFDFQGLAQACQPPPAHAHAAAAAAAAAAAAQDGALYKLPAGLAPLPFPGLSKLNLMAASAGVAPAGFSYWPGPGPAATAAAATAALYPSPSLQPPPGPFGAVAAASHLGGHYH
# In short: (§1)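 Beads coated with glutathione captured GST-fused human transcription factors that had been expressed in yeast, and the factors were then given DNA barcodes and pooled with a tag-only sample. The pools were incubated with 200 nmole of a random double-stranded 16-mer DNA library in Tris/NaCl/DTT/glycerol buffer for 30 min at room temperature, washed, crosslinked with 0.1% formaldehyde and proximity-ligated with BsaI/T4 ligase at 37 °C for 1 h. PCR amplification and Illumina NextSeq500 sequencing came last. Binding signal is each hexamer's read frequency for a factor divided by its frequency for the tag-only sample.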
# ETV5 = ETV5 (Homo sapiens, UniProt P41161 1-510); details: protein: recombinant; tags: N-terminal GST; dsDNA, one strand shown
# In short: as §1
# HSF1 = HSF1 (Homo sapiens, UniProt Q00613 1-529); details: protein: recombinant; tags: N-terminal GST; chain copies: 3; dsDNA, one strand shown
# In short: as §1
# SPIC = molecular target: T2, SPIC (Homo sapiens, UniProt Q8N5J4 1-248); details: protein: recombinant; tags: N-terminal GST; dsDNA, one strand shown
# T2 sequence: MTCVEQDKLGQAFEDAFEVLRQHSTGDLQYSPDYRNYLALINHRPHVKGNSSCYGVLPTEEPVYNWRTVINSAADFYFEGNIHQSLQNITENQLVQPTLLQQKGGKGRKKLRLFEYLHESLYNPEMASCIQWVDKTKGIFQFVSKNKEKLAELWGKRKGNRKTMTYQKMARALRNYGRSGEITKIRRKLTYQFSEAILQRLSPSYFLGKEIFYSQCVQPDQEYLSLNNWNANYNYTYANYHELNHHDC
# In short: as §1
# ELF4 = ELF4 (Homo sapiens, UniProt Q99607 1-663); details: protein: recombinant; tags: N-terminal GST; dsDNA, one strand shown
# In short: as §1
# ELK4 = molecular target: T3, ELK4 (Homo sapiens, UniProt P28324-2 1-405); details: protein: recombinant; tags: N-terminal GST; dsDNA, one strand shown
# T3 sequence: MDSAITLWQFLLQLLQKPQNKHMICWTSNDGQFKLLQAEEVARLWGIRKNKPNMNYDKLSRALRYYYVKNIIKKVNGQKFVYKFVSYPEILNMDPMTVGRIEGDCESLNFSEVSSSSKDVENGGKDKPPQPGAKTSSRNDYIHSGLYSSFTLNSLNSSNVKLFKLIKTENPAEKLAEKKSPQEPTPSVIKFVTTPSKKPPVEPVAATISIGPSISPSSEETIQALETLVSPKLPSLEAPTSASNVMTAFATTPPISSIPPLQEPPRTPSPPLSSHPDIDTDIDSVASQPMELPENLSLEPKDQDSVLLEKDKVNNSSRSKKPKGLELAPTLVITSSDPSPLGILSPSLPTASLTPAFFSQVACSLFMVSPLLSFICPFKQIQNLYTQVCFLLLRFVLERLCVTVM
# In short: as §1
# ETV2 = molecular target: T4, ETV2 (Homo sapiens, UniProt O00321 1-342); details: protein: recombinant; tags: N-terminal GST; dsDNA, one strand shown
# T4 sequence: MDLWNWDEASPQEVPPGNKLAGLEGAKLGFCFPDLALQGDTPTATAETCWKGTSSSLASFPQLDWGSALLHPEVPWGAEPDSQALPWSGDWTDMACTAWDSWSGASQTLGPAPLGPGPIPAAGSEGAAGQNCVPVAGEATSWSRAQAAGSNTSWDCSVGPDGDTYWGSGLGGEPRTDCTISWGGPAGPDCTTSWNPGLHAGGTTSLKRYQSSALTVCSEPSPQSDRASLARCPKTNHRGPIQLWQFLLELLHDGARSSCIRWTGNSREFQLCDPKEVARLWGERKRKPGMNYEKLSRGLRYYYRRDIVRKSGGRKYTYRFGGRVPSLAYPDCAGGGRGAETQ
# In short: as §1
# ELF3 = molecular target: T5, ELF3 (Homo sapiens, UniProt P78545 1-371); details: protein: recombinant; tags: N-terminal GST; dsDNA, one strand shown
# T5 sequence: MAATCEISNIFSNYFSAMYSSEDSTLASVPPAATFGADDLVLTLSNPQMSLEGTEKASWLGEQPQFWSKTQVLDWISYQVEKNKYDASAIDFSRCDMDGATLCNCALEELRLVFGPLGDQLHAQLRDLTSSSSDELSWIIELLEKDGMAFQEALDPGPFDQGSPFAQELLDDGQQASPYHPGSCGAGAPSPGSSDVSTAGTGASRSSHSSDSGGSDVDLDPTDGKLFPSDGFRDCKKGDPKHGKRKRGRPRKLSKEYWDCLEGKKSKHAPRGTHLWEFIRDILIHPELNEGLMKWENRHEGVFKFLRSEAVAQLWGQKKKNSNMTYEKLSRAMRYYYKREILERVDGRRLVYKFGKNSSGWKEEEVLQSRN
# In short: as §1
# CRX = CRX (Homo sapiens, UniProt O43186 1-299); details: protein: recombinant; tags: N-terminal GST; dsDNA, one strand shown
# In short: as §1
# ETV1 = ETV1 (Homo sapiens, UniProt P50549 1-477); details: protein: recombinant; tags: N-terminal GST; dsDNA, one strand shown
# In short: as §1
# ERF = molecular target: T6, ERF (Homo sapiens, UniProt P50548 1-548); details: protein: recombinant; tags: N-terminal GST; dsDNA, one strand shown
# T6 sequence: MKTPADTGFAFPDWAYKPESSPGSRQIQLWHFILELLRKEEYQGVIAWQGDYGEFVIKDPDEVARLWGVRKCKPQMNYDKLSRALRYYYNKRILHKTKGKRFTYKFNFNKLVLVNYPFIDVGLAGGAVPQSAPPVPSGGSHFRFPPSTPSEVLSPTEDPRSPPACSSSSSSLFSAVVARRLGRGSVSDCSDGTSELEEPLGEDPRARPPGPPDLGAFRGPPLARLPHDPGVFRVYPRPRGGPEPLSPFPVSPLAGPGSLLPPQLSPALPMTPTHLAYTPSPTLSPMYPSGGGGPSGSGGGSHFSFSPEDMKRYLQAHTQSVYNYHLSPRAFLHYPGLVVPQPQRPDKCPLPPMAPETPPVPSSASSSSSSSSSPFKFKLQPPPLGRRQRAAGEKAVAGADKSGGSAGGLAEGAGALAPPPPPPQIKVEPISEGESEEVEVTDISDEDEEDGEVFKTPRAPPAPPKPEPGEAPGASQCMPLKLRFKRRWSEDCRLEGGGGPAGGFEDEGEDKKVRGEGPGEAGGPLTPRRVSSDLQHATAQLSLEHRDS
# In short: as §1
# ETV3L = molecular target: T7, ETV3L (Homo sapiens, UniProt Q6ZN32 1-361); details: protein: recombinant; tags: N-terminal GST; dsDNA, one strand shown
# T7 sequence: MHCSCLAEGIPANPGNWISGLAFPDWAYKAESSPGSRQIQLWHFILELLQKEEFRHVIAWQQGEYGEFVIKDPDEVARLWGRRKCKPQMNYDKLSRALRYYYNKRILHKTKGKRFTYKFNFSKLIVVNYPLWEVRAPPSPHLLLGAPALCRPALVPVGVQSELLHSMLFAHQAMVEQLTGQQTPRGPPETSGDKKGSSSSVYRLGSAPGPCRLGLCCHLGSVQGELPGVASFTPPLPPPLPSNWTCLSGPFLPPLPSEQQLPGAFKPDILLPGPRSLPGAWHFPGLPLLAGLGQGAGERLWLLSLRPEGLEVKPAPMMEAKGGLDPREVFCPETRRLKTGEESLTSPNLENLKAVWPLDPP
# In short: as §1
# ETS2 = molecular target: T8, ETS2 (Homo sapiens, UniProt P15036 1-469); details: protein: recombinant; tags: N-terminal GST; dsDNA, one strand shown
# T8 sequence: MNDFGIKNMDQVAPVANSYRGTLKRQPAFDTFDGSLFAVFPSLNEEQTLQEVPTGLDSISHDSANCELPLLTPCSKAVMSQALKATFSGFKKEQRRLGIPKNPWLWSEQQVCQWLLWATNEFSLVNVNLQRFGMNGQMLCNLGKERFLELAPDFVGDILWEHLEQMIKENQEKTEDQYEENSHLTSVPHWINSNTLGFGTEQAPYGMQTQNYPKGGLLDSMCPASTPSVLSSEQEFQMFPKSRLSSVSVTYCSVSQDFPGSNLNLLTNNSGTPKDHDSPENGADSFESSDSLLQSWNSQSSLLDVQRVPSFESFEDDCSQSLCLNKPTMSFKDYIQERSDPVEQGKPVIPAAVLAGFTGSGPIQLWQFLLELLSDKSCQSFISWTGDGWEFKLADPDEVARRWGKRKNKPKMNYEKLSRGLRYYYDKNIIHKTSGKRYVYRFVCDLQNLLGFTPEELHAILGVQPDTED
# In short: as §1
# SPDEF = molecular target: T9, SPDEF (Homo sapiens, UniProt O95238 1-335); details: protein: recombinant; tags: N-terminal GST; dsDNA, one strand shown
# T9 sequence: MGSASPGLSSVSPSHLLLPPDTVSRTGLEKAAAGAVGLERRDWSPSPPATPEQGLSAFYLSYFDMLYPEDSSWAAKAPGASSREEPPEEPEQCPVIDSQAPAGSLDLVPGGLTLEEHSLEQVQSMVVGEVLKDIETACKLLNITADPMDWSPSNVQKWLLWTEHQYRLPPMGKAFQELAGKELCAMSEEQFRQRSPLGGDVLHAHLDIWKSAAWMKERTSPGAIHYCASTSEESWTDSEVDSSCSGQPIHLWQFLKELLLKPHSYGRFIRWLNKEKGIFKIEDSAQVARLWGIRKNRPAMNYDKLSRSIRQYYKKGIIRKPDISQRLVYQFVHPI
# In short: as §1
# ETV7 = molecular target: T10, ETV7 (Homo sapiens, UniProt Q9Y603 1-341); details: protein: recombinant; tags: N-terminal GST; dsDNA, one strand shown
# T10 sequence: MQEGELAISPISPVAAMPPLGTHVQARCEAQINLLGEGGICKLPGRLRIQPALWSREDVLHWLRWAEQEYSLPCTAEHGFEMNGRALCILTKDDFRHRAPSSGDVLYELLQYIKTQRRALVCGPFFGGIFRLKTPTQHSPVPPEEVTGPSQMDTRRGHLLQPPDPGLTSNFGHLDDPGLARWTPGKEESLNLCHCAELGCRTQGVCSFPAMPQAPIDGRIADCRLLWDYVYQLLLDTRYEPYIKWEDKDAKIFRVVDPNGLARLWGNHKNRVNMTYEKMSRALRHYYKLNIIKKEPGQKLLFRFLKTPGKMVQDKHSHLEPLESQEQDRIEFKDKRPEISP
# In short: as §1
# ELF5 = molecular target: T11, ELF5 (Homo sapiens, UniProt Q9UKW6-2 1-255); details: protein: recombinant; tags: N-terminal GST; dsDNA, one strand shown
# T11 sequence: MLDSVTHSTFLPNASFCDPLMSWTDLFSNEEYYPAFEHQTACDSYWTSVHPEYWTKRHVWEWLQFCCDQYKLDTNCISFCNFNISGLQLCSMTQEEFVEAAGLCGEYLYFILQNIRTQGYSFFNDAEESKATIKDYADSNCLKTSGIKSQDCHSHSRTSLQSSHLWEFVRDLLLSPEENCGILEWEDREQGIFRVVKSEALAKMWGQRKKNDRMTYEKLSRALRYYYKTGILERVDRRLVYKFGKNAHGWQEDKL
# In short: as §1
# ETV3 = molecular target: T12, ETV3 (Homo sapiens, UniProt P41162-2 1-143); details: protein: recombinant; tags: N-terminal GST; dsDNA, one strand shown
# T12 sequence: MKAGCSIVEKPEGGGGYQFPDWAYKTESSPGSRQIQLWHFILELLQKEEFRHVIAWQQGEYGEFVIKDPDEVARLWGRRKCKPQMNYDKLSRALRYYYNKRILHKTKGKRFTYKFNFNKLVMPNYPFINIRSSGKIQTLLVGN
# In short: as §1
# ETV6 = ETV6 (Homo sapiens, UniProt P41212 1-452); details: protein: recombinant; tags: N-terminal GST; dsDNA, one strand shown
# In short: as §1
# Chain of ELF4 (Q99607 whole entry): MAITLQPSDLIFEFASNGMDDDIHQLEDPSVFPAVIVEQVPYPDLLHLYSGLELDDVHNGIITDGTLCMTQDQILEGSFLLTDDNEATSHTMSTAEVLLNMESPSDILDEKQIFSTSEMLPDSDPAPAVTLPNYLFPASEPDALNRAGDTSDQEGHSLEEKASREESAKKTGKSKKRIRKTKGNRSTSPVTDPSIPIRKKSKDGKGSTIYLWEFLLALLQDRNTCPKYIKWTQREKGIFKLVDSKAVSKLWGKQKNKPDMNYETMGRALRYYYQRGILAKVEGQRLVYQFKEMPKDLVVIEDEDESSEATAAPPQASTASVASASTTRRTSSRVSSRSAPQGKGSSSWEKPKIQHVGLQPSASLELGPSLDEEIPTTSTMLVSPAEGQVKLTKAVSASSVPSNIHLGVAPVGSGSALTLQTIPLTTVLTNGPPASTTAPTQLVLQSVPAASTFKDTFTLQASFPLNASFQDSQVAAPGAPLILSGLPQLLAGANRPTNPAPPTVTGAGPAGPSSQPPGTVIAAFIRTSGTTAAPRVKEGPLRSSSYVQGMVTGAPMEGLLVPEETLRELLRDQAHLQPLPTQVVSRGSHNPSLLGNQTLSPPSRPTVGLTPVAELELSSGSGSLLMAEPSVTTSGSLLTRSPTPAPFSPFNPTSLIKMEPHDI
# Chain of ETV5 (P41161 whole entry): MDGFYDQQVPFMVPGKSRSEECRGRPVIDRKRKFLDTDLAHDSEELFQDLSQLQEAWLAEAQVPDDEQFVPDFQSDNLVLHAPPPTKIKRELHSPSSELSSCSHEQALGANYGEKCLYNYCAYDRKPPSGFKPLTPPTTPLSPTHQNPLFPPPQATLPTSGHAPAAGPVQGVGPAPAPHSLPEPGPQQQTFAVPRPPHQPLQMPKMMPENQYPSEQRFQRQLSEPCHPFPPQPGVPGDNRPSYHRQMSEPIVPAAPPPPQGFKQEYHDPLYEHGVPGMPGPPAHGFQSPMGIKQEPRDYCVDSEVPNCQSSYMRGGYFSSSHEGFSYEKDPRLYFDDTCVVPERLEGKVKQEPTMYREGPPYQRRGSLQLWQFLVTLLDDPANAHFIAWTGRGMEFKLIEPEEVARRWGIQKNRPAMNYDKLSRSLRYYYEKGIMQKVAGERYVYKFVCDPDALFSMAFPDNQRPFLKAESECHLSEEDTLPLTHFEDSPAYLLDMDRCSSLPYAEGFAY
# Chain of ETV6 (P41212 whole entry): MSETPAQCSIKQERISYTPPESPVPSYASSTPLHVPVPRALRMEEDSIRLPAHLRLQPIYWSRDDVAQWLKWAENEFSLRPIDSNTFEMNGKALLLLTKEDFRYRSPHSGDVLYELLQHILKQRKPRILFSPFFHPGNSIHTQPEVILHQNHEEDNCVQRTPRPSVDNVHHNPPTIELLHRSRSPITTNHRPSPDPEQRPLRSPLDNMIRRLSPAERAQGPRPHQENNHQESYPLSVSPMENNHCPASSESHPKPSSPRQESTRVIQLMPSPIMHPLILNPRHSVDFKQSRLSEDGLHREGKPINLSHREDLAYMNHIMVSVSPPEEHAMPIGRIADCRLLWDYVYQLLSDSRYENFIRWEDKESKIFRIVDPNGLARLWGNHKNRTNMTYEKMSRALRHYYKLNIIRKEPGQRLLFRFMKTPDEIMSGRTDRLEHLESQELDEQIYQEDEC
# Chain of ETV1 (P50549 whole entry): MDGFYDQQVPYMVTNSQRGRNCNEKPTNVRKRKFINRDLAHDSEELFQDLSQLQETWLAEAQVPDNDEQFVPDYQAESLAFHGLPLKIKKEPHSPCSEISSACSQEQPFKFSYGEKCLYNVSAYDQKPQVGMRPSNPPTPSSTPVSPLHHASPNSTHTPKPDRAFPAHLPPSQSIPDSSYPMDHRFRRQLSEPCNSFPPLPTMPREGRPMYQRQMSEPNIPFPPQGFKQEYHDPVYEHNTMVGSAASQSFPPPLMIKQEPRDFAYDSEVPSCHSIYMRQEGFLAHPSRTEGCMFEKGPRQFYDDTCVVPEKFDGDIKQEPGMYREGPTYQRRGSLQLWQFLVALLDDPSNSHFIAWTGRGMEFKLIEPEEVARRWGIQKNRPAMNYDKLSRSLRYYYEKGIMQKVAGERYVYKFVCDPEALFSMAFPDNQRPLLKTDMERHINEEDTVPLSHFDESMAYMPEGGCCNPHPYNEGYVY
# Chain of HSF1 (Q00613 whole entry): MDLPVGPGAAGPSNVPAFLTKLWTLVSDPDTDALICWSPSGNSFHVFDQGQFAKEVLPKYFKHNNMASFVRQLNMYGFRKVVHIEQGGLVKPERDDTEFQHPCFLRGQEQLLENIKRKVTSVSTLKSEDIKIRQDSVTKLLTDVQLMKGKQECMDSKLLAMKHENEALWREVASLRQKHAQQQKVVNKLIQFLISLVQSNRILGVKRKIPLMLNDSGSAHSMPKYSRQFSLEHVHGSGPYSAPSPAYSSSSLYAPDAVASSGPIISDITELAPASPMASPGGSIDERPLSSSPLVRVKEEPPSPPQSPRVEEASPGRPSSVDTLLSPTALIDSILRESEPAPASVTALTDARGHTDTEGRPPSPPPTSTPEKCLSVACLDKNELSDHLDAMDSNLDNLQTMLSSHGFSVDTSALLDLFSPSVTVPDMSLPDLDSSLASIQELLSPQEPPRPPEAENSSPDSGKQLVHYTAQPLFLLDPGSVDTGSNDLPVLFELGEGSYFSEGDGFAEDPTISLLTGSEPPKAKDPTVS
# Chain of CRX (O43186 whole entry): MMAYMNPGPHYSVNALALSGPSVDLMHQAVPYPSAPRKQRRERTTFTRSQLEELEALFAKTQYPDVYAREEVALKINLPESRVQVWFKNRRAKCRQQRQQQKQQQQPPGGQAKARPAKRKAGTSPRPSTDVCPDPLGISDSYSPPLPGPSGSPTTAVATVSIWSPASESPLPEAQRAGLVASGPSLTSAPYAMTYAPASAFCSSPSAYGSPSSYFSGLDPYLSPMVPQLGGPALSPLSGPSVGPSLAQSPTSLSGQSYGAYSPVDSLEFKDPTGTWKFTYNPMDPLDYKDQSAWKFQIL
sequence,measurement,setting,value
ATCTAC,binding signal,FEV,"1.33 fold enrichment (6-mer frequency, TF over GST control)"
same,binding signal,ETV5,"1.25 fold enrichment (6-mer frequency, TF over GST control)"
same,binding signal,HSF1,"1.43 fold enrichment (6-mer frequency, TF over GST control)"
same,binding signal,SPIC,"1.34 fold enrichment (6-mer frequency, TF over GST control)"
same,binding signal,ELF4,"1.27 fold enrichment (6-mer frequency, TF over GST control)"
same,binding signal,ELK4,"1.11 fold enrichment (6-mer frequency, TF over GST control)"
same,binding signal,ETV2,"1.29 fold enrichment (6-mer frequency, TF over GST control)"
same,binding signal,ELF3,"1.33 fold enrichment (6-mer frequency, TF over GST control)"
same,binding signal,CRX,"1.5 fold enrichment (6-mer frequency, TF over GST control)"
same,binding signal,ETV1,"1.26 fold enrichment (6-mer frequency, TF over GST control)"
same,binding signal,ERF,"1.44 fold enrichment (6-mer frequency, TF over GST control)"
same,binding signal,ETV3L,"1.36 fold enrichment (6-mer frequency, TF over GST control)"
same,binding signal,ETS2,"1.32 fold enrichment (6-mer frequency, TF over GST control)"
same,binding signal,SPDEF,"1.24 fold enrichment (6-mer frequency, TF over GST control)"
same,binding signal,ETV7,"1.21 fold enrichment (6-mer frequency, TF over GST control)"
same,binding signal,ELF5,"1.3 fold enrichment (6-mer frequency, TF over GST control)"
same,binding signal,ETV3,"1.2 fold enrichment (6-mer frequency, TF over GST control)"
same,binding signal,ETV6,"1.29 fold enrichment (6-mer frequency, TF over GST control)"
